The structures appear in SMILES notation. Several values for one entry are separate records, joined by “and”; a condition that tells them apart may be missing. Equal entries are not always repeated. Records with an inconclusive call do not appear. Activity calls are given as the source filed them. Calls follow the shape of the dose curve; as a rule, active = well fitted activation curve with a large enough effect; inconclusive = small, poorly fitted or top-dose-only effect; inactive = no such curve, though single readings can be large or run the other way.

This assay is described as follows: Extended Characterization of HPGD Inhibitors: PGE2 Assay in LNCaP Cells. As to conditions: PGE2 HTRF level, 16 h; series mostly up to 100 µM. An excerpt:
The central role of HPGD is to inactivate prostaglandins such as prostaglandin E2 (PGE2) or prostaglandin D2 (PGD2). These prostaglandins are involved in a number of processes, including inflammation, differentiation, and cellular signaling, which makes HPGD an important target for pharmacological intervention. A number of prostaglandins of particular biological interest have been identified as substrates of HPGD. […] Over-production of PGE2 has been reported to promote tumor-associated neovascularization, cell proliferation, and tumor growth. […] In this orthogonal assay, we set out to measure if compounds were able to increase PGE2 production NIH Chemical Genomics Center [NCGC] NIH Molecular Libraries Probe Centers Network [MLPCN] MLPCN Grant: MH084681 Assay Submitter (PI): Structural Genomics Consortium
A549 cells, LNCaP cells or media were dispensed in 384-well plates (ProxiPlate-384 Plus, PerkinElmer, Shelton, CT) at 5,000 cells/9.9 uL/well using a CappAero384 multichannel pipette (Odense, Denmark). Separately on the plate, 10 uL of PGE2 calibration standards at a starting assay concentration of 5,000 pg/mL (1:2 dilution, 12-points, n = 1, prepared in media, Cisbio, Bedford, MA) were dispensed. Compounds (100 nL, final concentration range from 41.9 nM to 100 uM) were transferred using an ATS Acoustic Liquid Dispenser (EDC Biosystems, Fremont, CA). After being mixed using an automated liquid handler (CyBio, Jena, Germany), samples were incubated (37 deg C, 5% CO2, under a humidified atmosphere) for 16 hours. PGE2 labeled conjugates were added to each well, first 5 uL of PGE2-d2, followed by 5 uL of anti-PGE2-cryptate, centrifuged (1,500 rpm, 15 sec) and incubated (RT, protected from light) for 5 hours. Time-resolved fluorescence intensity (320 nm excitation, 615 and 665 nm emission) was measured using an Envision plate reader (PerkinElmer). Data was expressed as the ratio of 665 nm/615 nm emissions. Concentration (pg/mL) of samples were calculated from a 4-parameter logistic calibration curves of the PGE2 standards.
Background: In TR-FRET formats the signal depends on donor and acceptor labels being close together.
As for `Cc1cc(-c2nnc3n2CCCCC3)c(C)n1-c1ccc([N+](=O)[O-])cc1`, the Potency is 2.22 µM (active).

As for `Cc1cccc(-n2cnc3cc(C(=O)N4CCCCCC4)ccc32)c1`, the Potency is 1.76 µM (active).

Take `Clc1ccc(CSc2nc3ncc(Br)cc3[nH]2)cc1Cl`: the Potency is 22.2 µM (active).

Take `CCOC(=O)c1ccc(-n2cnc3cc(C(=O)N4CCCCC4)ccc32)cc1`: the Potency result is “inactive”.

For the compound `Cc1cccc(-n2cnc3cc(C(=O)NC4CCCCC4)ccc32)c1`, the Potency was 22.2 µM (active).

In the case of `CC(C)(C)c1ccc(CSc2nc3ncc(Br)cc3[nH]2)cc1`, the Potency is 35.2 µM (active).

`COc1ccccc1-n1cnc2cc(C(=O)N3CCCCC3)ccc21`: the Potency is 1.76 µM (active).

Turning to `Cc1ccc(-n2c(C)cc(-c3nnc4n3CCCCC4)c2C)cc1`, the Potency is 0.702 µM (active).

`FC(F)(F)c1ccc(-c2nc(-c3nnc4n3CCCCC4)c(C(F)(F)F)o2)cc1`: the Potency result is “inactive”.

Regarding `Cc1cc(-c2nnc3n2CCCCC3)c(C)n1-c1ccc(F)cc1`, the Potency was 3.52 µM (active).

In the case of `c1ccc(-n2cc(-c3nnc4n3CCCCC4)cn2)cc1`, the Potency result was “inactive”.

As for `Cc1cc(-c2nnc3n2CCCCC3)c(C)n1-c1ccc(Br)cc1`, the Potency is 2.8 µM (active).

In the case of `FC(F)(F)c1ccc(CSc2nc3ncc(Br)cc3[nH]2)cc1`, the Potency was 44.3 µM (active).

As for `Cc1cc(-c2nnc3n2CCCCC3)c(C)n1-c1ccc(Cl)c(Cl)c1`, the Potency is 0.352 µM (active).

Consider `Brc1cnc2nc(SCc3cccnc3)[nH]c2c1`, for which the Potency is 7.03 µM (active).

In the case of `Clc1ccc(CSc2nc3ncc(Br)cc3[nH]2)cc1`, the Potency is 14 µM (active).

As for `Clc1cccc(CSc2nc3ncc(Br)cc3[nH]2)c1`, the Potency is 44.3 µM (active).

Take `Cc1ccc(-n2cnc3cc(C(=O)N4CCCCC4)ccc32)cc1`: the Potency is 0.443 µM (active).

As to `Brc1cnc2nc(SCc3ccncc3)[nH]c2c1`, the Potency was 4.43 µM (active).

On to `Cc1cccc(-n2cnc3cc(C(=O)N4CCC(C#N)CC4)ccc32)c1`, for which the Potency result is “inactive”.

On to `FC(F)(F)c1cccc(CSc2nc3ncc(Br)cc3[nH]2)c1`, for which the Potency was 35.2 µM (active).

Turning to `COc1ccc(CSc2nc3ncc(Br)cc3[nH]2)cc1F`, the Potency was 22.2 µM (active).

On to `O=C(c1ccc2c(c1)ncn2-c1cccc(Cl)c1)N1CCCCC1`, for which the Potency is 0.222 µM (active).

Turning to `Cc1cccc(-n2cnc3cc(C(=O)NC(C)(C)C)ccc32)c1`, the Potency result is “inactive”.

As for `N#Cc1ccc(CSc2nc3ncc(Br)cc3[nH]2)cc1`, the Potency is 22.2 µM (active).

In the case of `Fc1ccc(CSc2nc3ncc(Br)cc3[nH]2)cc1`, the Potency is 35.2 µM (active).

With `Brc1cnc2nc(SCc3ccccn3)[nH]c2c1`, the Potency was 11.1 µM (active).

Consider `O=C(c1ccc2c(c1)ncn2-c1ccccc1)N1CCCCC1`, for which the Potency was 0.28 µM (active).

Consider `COc1ccc(-n2cnc3cc(C(=O)N4CCCCC4)ccc32)cc1`, for which the Potency is 0.884 µM (active).

Take `Cc1cc(-c2nnc3n2CCCC3)c(C)n1-c1ccccc1`: the Potency was 7.03 µM (active).

In the case of `Cc1cc(-c2nnc3n2CCCCC3)c(C)n1-c1cccc(Cl)c1`, the Potency was 0.558 µM (active).

For `Clc1ccccc1CSc1nc2ncc(Br)cc2[nH]1`, the Potency is 44.3 µM (active).

As for `Cc1cc(-c2nnc3n2CCCCC3)c(C)n1-c1ccc(C(F)(F)F)cc1`, the Potency was 3.52 µM (active).

For the compound `O=[N+]([O-])c1ccccc1CSc1nc2ncc(Br)cc2[nH]1`, the Potency was 0.352 µM (active).

Turning to `Cc1cc(-c2nnc3n2CCCCC3)c(C)n1-c1cccc2ccccc12`, the Potency is 884 nM (active) and 1.76 µM (active).

`CC(C)c1cccc(-n2cnc3cc(C(=O)N4CCCCC4)ccc32)c1`: the Potency was 2.8 µM (active).

As to `Cc1ccccc1CSc1nc2ncc(Br)cc2[nH]1`, the Potency is 22.2 µM (active).

For the compound `Cc1cccc(-n2cnc3cc(C(=O)N4CCCC4)ccc32)c1`, the Potency was 55.8 µM (active).

Consider `N#Cc1cccc(CSc2nc3ncc(Br)cc3[nH]2)c1`, for which the Potency is 35.2 µM (active).

For the compound `CCOC(=O)c1ccc(-n2c(C)cc(-c3nnc4n3CCCCC4)c2C)cc1`, the Potency was 14 µM (active).

The record behind these values is PubChem BioAssay AID743172 (National Center for Advancing Translational Sciences (NCATS), 2013).
